Activity calls are given as the source filed them. How the source made its calls: active means hit-call score of the fitted dose curve at least 0.9, where 1 is the maximum; inconclusive means response in the unintended direction; inactive means score below 0.9.

This test is described as follows: Tanguay_ZF_120hpf_MORT_legacy: (Legacy) Oregon State University Tanguay Lab 120 Hour Post-fertilization zebrafish Assay for Mortality (AID 2283633). The procedure: Tanguay_ZF_120hpf_legacy is a whole embryo, multiplexed endpoint assay using zebrafish larvae exposed for 120 hours post fertilization on a 96-well plate.Tanguay_ZF_120hpf_MORT_legacy is one of one assay component(s) measured or calculated from the Tanguay_ZF_120hpf_legacy assay. It is designed to make measurements of embryonic mortality as detected with brightfield microscopy of developing zebrafish embryos.Data from the assay component Tanguay_ZF_120hpf_MORT_legacy was analyzed into 1 assay endpoints. This assay endpoint, Tanguay_ZF_120hpf_MORT_legacy, was analyzed in the positive analysis fitting direction relative to DMSO as the negative control and baseline of activity. Using a type of viability reporter, gain-of-signal activity can be used to understand changes in developmentals as they relate to the whole embryo. To generalize the intended target to other relatable targets, this assay endpoint is annotated to the embryonic mortality intended target family, where the subfamily is embryonic mortality.
Zebrafish husbandry: Tropical 5D wild-type adult zebrafish were housed in at an approximate density of 1000 per 100 gallon tank at the Sinnhuber Aquatic Research Laboratory, Oregon State University, Corvallis, OR. Each tank was kept at standard laboratory conditions of 28C on a 14-h light/10-h dark photoperiod in fish water consisting of reverse osmosis water supplemented with a commercially available salt (Instant Ocean). Spawning funnels were placed into the tanks the night prior, and embryos were collected and staged. To increase bioavailability, the chorion was enzymatically removed using pronase (63.6mg/ml, >/= 3.5U/mg, Sigma-Aldrich: P5147) at 4 hours post fertilization (hpf) using a custom automated dechorionator.Chemical exposures: Six hpf dechorionated embryos were placed 1 embryo per well in a 96-well plate prefilled with 90 ul of EM using automated embryo placement systems (AEPS). Ten microliters of each row of dilution plate 2 was added to 2 exposure plates. The final DMSO concentration used was 0.64% (vol/vol). Thirty-two embryos were also exposed to 5uM trimethyltin chloride (positive control). Plates were sealed to prevent evaporation and foil covered to reduce light exposure and kept in a 28C incubator. Embryos were statically exposed until 120 hpf. At 24 hpf, embryos were assessed for photomotor response using a custom photomotor response analysis tool (PRAT) and for developmental toxicity endpoints (MO24: mortality at 24 hpf, DP: developmental progression, SM: spontaneous movement, and NC: notochord distortion). At 120 hpf, locomotor activity was measured using Viewpoint Zebralab and assessed for 18 endpoints. Zebrafish acquisition and analysis program (ZAAP), a custom program designed to inventory, acquire, and manage zebrafish data, was used to collect developmental endpoints as either present or absent (i.e., binary responses were recorded). If mortality occurred for an embryo (at either 24 or 120 hpf), the non-mortality endpoints were not measured.
As for `O=C(O)c1ccc2c(c1)nc(C(=O)NC1CCN(C3CC3)CC1)n2Cc1cc(-c2ccc(Cl)s2)on1`, the molecule was classed as inactive. `O=C(O)[C@H](O)[C@@H](O)C(=O)O`: the outcome was inactive.

With `CCCc1ccccc1`, the molecule was classed as inactive. As for `COc1cc(C(C)C)c2c(c1)S(=O)(=O)N(COc1cc(=O)n3cccc(OCCN4CCCCC4)c3n1)C2=O`, the entry is “inactive”; as for `NC(=O)N1c2ccccc2C=Cc2ccccc21`, “inactive”; as for `CCc1ccc(O)c(C(C)(C)C)c1`, “inactive”. As for `C[C@]12C=CC(=O)C=C1CC[C@H]1[C@@H]3C[C@@H](O)[C@](O)(C(=O)CO)[C@@]3(C)C[C@H](O)[C@@]12F`, the entry is “inactive”; as for `c1ccc2c(c1)-c1cccc3c1c-2cc1ccccc13`, “inactive”. The result for `CCn1nc(C)c2c1C(=O)NCC(c1ccc(O)cc1)=N2` reads “inactive”; that for `CCCCC(CC)C(=O)OCCOCCOCCOC(=O)C(CC)CCCC` (stereo not given), “inactive”; that for `Cn1cc[nH]c1=S`, “inactive”. Turning to `NC(=O)NN=Cc1ccc([N+](=O)[O-])o1`, the result was inactive. The result for `CCCCCCCC1CCC(=O)O1` (stereo not given) reads “inactive”; that for `CCCCN1C(=O)[C@@H]([C@H](O)C2CCCCC2)NC(=O)C12CCN(Cc1ccc(Oc3ccc(C(=O)O)cc3)cc1)CC2`, “inactive”; that for `Cc1nc(-c2ccccn2)ncc1C(=O)Nn1cc(C)c2cc(F)ccc21`, “inactive”. Regarding `OCc1ccccc1`, the result was inactive. On to `C=CN1CCCC1=O`, for which the result was inactive. As for `OC(CCl)CCl`, the entry is “inactive”.

As to `O=C(O)c1cccc(C(=O)O)c1`, the molecule was classed as inactive. `CCOc1ccc2[nH]cc(C(=O)NCc3ccccc3)c(=O)c2n1`: the result was inactive. As for `O=S(=O)(O)c1ccc(N=Nc2c(O)ccc3cc(S(=O)(=O)O)ccc23)cc1`, the entry is “inactive”; as for `CCCOc1ccc(S(=O)(=O)N2CCN(CC)CC2)cc1-c1nc2c(CC)n(Cc3ccccn3)nc2c(=O)[nH]1`, “inactive”.

Turning to `CCCCCCCCCC`, the molecule was called inactive. The result for `CCCCCCCCN(C)C` reads “inactive”; that for `CC(C)CCCCCCOC(=O)C1CCCCC1C(=O)OCCCCCCC(C)C` (stereo not given), “inactive”. As for `OCC(CO)(CO)CO`, the entry is “inactive”; as for `OC[C@H]1O[C@@](CO)(O[C@H]2O[C@H](CO)[C@@H](O)[C@H](O)[C@H]2O)[C@@H](O)[C@@H]1O`, “inactive”; as for `c1ccc(C(O[C@@H]2CCCN(CCc3ccc4c(c3)OCO4)C2)c2ccccc2)cc1`, “inactive”. As for `CC(C)CC(C)O` (stereo not given), the entry is “inactive”; as for `NNC(=O)c1ccncc1`, “inactive”; as for `c1ccc2cc3ccccc3cc2c1`, “inactive”. Take `COCc1nnc(-c2ccc[n+]([O-])c2)n1-c1c(Cl)c(Cl)cc2[nH]c(=O)c(=O)[nH]c12`: the molecule was classed as inactive. The result for `O=C1CN(N=Cc2ccc([N+](=O)[O-])o2)C(=O)N1` reads “inactive”; that for `c1ccc2ncccc2c1`, “inactive”; that for `CCCCOC(=O)c1ccccc1`, “inactive”.

For `CCCCCOC(C)=O`, the call was inactive. On to `COc1cc2c(c(OC)c1OC)-c1ccc(OC)c(=O)cc1[C@@H](NC(C)=O)CC2`, for which the outcome was inactive. As for `O=C(NO)C1(NS(=O)(=O)c2ccc(Oc3ccc(F)cc3)cc2)CCOCC1`, the entry is “inactive”; as for `OCCNCCO`, “inactive”; as for `CCCCCCOC(=O)CC(CC(=O)OCCCCCC)(OC(=O)CCC)C(=O)OCCCCCC`, “inactive”.

The values are drawn from PubChem BioAssay (EPA / NIEHS).
